Holding throughout (assay): NCI-60 one-dose screen, 48 h (100 = growth as untreated, 0 = no growth, -100 = all killed)
Holding throughout (settings): 10 µM unless noted

Experiment [1] deals with DU-145 prostate.
The test system of experiment [2] is K-562 leukemia.
The subject of experiment [3] is MALME-3M melanoma.
In experiment [4] the test system is MDA-MB-231 breast.
The subject of experiment [5] is RXF 393 renal.
Experiment [6] deals with SF-268 CNS.
Experiment [7] has as its system SF-295 CNS.
Experiment [8] concerns SF-539 CNS.
For experiment [9], the system named is UACC-257 melanoma.
Experiment [10] relates to M14 melanoma.
Experiment [11] relates to HCT-15 colon.
In experiment [12] the test system is HT29 colon.
Experiment [13] deals with SNB-75 CNS.
For experiment [14], the system named is SNB-19 CNS.
The test system of experiment [15] is U251 CNS.
Experiment [16] has as its system PC-3 prostate.
For experiment [17], the system named is SK-MEL-5 melanoma.
Experiment [18] has as its system UACC-62 melanoma.
Experiment [19] relates to LOX IMVI melanoma.
In experiment [20] the test system is SK-MEL-28 melanoma.

This is part of a sample that, as a whole, favours compounds with a hit. Of some 83,000 tested, about 20% had one in any assay.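 Values shown are percent growth following 48 h exposure of cells in 96-well plates to a single concentration of compound; below 10 was considered active.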 A number with no mark means an inactive call. Activity calls are given as the source filed them.

Take `O=C1c2ccccc2-c2c1c1c(=O)[nH]c3ccccc3c1n2Cc1ccccc1`: the growth in experiment [1] was 79%; in [2], 63.3%; in experiment [3], 14%; in [4], 62%; in experiment [5], 25.2%; in experiment [6], 50.7%. Besides, the growth in experiment [7] is 60.3%; in experiment [8] it was 55.7%; in experiment [9], 74.9%; in experiment [10] it was 84.2%; in experiment [11], 84.5%; in experiment [12], 75.6%. Also, the growth was 70.8% in experiment [13]; 68.7% in experiment [14]; 68.6% in [15]; 74% in experiment [16]; 60.6% in [17]; 53.8% in experiment [18]. Moreover, the growth in experiment [19] was 82.7%; in experiment [20], 85.7%.
Turning to `O=C(/C=C/c1cn(-c2ccccc2)nc1-c1ccc(Cl)cc1)c1ccc(F)cc1`, the growth is 88.7% in [1]; 57.7% in [2]; 87.5% in experiment [3]; 65.6% in experiment [4]; 100% in [5]; 83.4% in experiment [6]. Besides, the growth is 172% in experiment [7]; 96.6% in [8]; 104% in experiment [9]; 79.3% in experiment [10]; 58.8% in [11]; 77% in experiment [12]. The growth was 74.6% in experiment [13]; 76.1% in [14]; 76.6% in experiment [15]; 67.6% in experiment [16]; 86% in experiment [17]; 59% in experiment [18]. For the same compound, the growth in experiment [20] is 106%.
For `CCN(CC)CCn1c2ccc(OC)cc2c2sc3cc(OC)ccc3c(=O)c21`, the growth is 44.9% in [1]; 4.61% (active) in experiment [2]; -27% (active) in [3]; 40.5% in experiment [4]; 12.7% in experiment [5]; 38.5% in experiment [6]. Also, the growth in experiment [7] is 18.9%; in experiment [8] it was 22.7%; in experiment [9], 41.3%; in experiment [10] it was -77.9% (active); in [11], 8.79% (active); in experiment [12], 0.172% (active). In addition, the growth in experiment [13] was 85.9%; in experiment [14], 28.9%; in experiment [15], 20.5%; in experiment [16] it was 25.6%; in [17], 57%; in experiment [18], 47.2%. Moreover, the growth in experiment [20] is 29.7%.
In the case of `O=C1/C(=C/c2cccc(F)c2)CN(C(=O)C(Cl)Cl)C/C1=C\c1cccc(F)c1`, the growth is -81.5% (active) in [1]; -9.05% (active) in experiment [2]; -36.2% (active) in [3]; -63.7% (active) in experiment [4]; -89.6% (active) in experiment [5]; -29.6% (active) in experiment [6]. The growth is -71.2% (active) in experiment [7]; -98.6% (active) in experiment [8]; -42.4% (active) in experiment [9]; -69.7% (active) in [10]; -64.7% (active) in [11]; 1.62% (active) in experiment [12]. The growth in experiment [13] was -52.2% (active); in experiment [14], -88.2% (active); in [15] it was -90.2% (active); in experiment [16] it was -77.8% (active); in experiment [17], -82.2% (active); in [18], -83.5% (active). Further, the growth in experiment [19] is -92.1% (active); in [20] it was -80.3% (active).
As to `COc1cc2c(cc1OCCCN1CCN(CCCOc3cc4c(cc3OC)C(=O)N3CC(F)(F)C[C@H]3C=N4)CC1)N=C[C@@H]1CC(F)(F)CN1C2=O`, the growth was 16.3% in [1]; 36.5% in experiment [2]; 89% in experiment [3]; 85.3% in [4]; 86.2% in experiment [5]; 14.6% in [6]. Further, the growth in [7] is 30.6%; in experiment [8], 51%; in experiment [9], 85.3%; in experiment [10], 70.2%; in experiment [11], 101%; in experiment [12], 60.1%. The growth in [13] was 2.55% (active); in [14], 47.2%; in experiment [15] it was 7.49% (active); in experiment [16], 68.5%; in experiment [17], 20.6%; in experiment [18], 76.2%. Besides, the growth was 12% in [19] and 99.3% in experiment [20].
Consider `NNc1nc(-c2cccnc2)nc2c1sc(=S)n2-c1ccccc1`, for which the growth was 106% in experiment [1]; 75.5% in [2]; 100% in [3]; 105% in [4]; 114% in [5]; 89.6% in [6]. In addition, the growth in experiment [7] is 98.1%; in experiment [8], 95.6%; in experiment [9] it was 92.3%; in experiment [10] it was 99.9%; in [11], 96.3%; in experiment [12], 90.3%. The growth in experiment [13] is 87.4%; in experiment [14], 113%; in experiment [15], 90.6%; in experiment [16], 72.6%; in [17] it was 98.4%; in experiment [18] it was 108%. For the same compound, the growth in experiment [19] is 86.7%; in experiment [20] it was 119%.
As for `COc1ccc(OC)c(Nc2nnc(-c3ccc(O)c(OC)c3)o2)c1`, the growth is 51.4% in experiment [1]; 32.3% in [2]; 79.9% in experiment [3]; 69.4% in experiment [4]; 52.7% in experiment [5]; 68.8% in experiment [6]. In addition, the growth in [7] was 100%; in experiment [8], 49.9%; in experiment [9], 115%; in experiment [10], 74.6%; in [11], 46.5%; in experiment [12], 99%. In addition, the growth in [13] is 15.2%; in experiment [14] it was 70%; in experiment [15], 65.1%; in experiment [16], 74.8%; in experiment [17], 71.6%; in [18], 96.7%. Also, the growth in [19] is 43.3%; in [20], 108%.
For `CS(=O)(=O)Nc1cncc(-c2ccc3ncnc(Nc4cncc(Cl)c4)c3c2)c1`, the growth is 88.4% in experiment [1]; 100% in [2]; 65.1% in experiment [3]; 77.1% in experiment [4]; 87.3% in experiment [5]; 68.1% in experiment [6]. In addition, the growth is 97.1% in [7]; 74.6% in experiment [8]; 67.9% in experiment [9]; 93.1% in experiment [10]; 92.9% in [11]; 80% in experiment [12]. In addition, the growth was 82.4% in experiment [13]; 68.2% in [14]; 59.2% in [15]; 84.7% in experiment [16]; 95.4% in [17]; 69.6% in experiment [18]. Also, the growth in experiment [19] is 79.7%; in experiment [20] it was 81.6%.
As to `COCCn1cc(-c2csc(-c3cn(C)c4ccc(Br)cc34)n2)c2cccnc21`, the growth is 62.5% in experiment [1]; -9.15% (active) in [2]; 96.6% in [3]; 42.9% in experiment [4]; 68.8% in experiment [5]; 64.8% in experiment [6]. In addition, the growth is 33.9% in experiment [7]; 70.1% in experiment [8]; 63.7% in [9]; 42.9% in [10]; 12.1% in [11]; 26% in experiment [12]. Moreover, the growth in experiment [13] was 75.6%; in [14] it was 78.5%; in experiment [15], 51.4%; in experiment [16] it was 38.1%; in experiment [17] it was 71%; in experiment [18], 70.5%. Moreover, the growth in experiment [19] was -55.1% (active); in [20], 74.9%.
Turning to `COc1cc(/C=C2/C=C(c3ccccc3)N(CCc3ccc(S(N)(=O)=O)cc3)C2=O)cc(OC)c1OC`, the growth in experiment [1] is 109%; in [2], 93.6%; in experiment [3], 84.2%; in experiment [4], 96.8%; in experiment [5] it was 96.1%; in experiment [6], 107%. Also, the growth was 99.2% in experiment [7]; 101% in [8]; 84% in experiment [9]; 89.8% in experiment [10]; 100% in experiment [11]; 94.7% in experiment [12]. Besides, the growth is 71.9% in [13]; 101% in experiment [14]; 87% in [15]; 44.2% in experiment [16]; 90.7% in experiment [17]; 89.6% in experiment [18]. The growth is 101% in experiment [19] and 119% in experiment [20].
In the case of `CN(/C(N)=N/N=C/c1c2ccccc2cc2ccccc12)C1CCCCC1`, the growth in experiment [1] was 57.6%; in [2] it was 12.9%; in experiment [3], 39.8%; in experiment [4], 59.9%; in [5], 48.1%; in experiment [6], 72.4%. In addition, the growth is 45.7% in experiment [7]; 73.9% in [8]; 64.3% in [9]; 37.7% in [10]; 25.5% in experiment [11]; 17.9% in experiment [12]. Besides, the growth is 57.2% in experiment [13]; 71.5% in experiment [14]; 48.3% in experiment [15]; 36.7% in [16]; 12.1% in experiment [17]; 47.6% in experiment [18]. The growth in [19] was 31.3%; in experiment [20], 48.8%.
`NC(=O)C(=O)c1ccccc1NC=O`: the growth is 106% in experiment [1]; 92.3% in experiment [2]; 96.8% in experiment [3]; 97.7% in [4]; 110% in experiment [5]; 97.2% in experiment [6]. The growth was 104% in experiment [7]; 102% in experiment [8]; 98.7% in experiment [9]; 92.7% in experiment [10]; 105% in experiment [11]; 101% in experiment [12]. Also, the growth in [13] is 77.2%; in experiment [14] it was 99.9%; in [15] it was 96.3%; in experiment [16], 90.1%; in experiment [17], 103%; in [18], 92.1%. Moreover, the growth in [19] was 93.1%; in [20] it was 101%.
Take `Nc1n[nH]c2ccc([C@H]3[C@@H]4C5CCC(C5)[C@@H]4c4c(ccc5[nH]ncc45)N3S(=O)(=O)C3CC3)cc12` (stereo partly drawn): the growth is 17.9% in experiment [1]; 13.6% in experiment [2]; 61.4% in experiment [3]; -9.16% (active) in [4]; 26.2% in experiment [5]; 37.1% in experiment [6]. The growth in experiment [7] was 12.6%; in [8] it was -25.5% (active); in [9], 63.8%; in experiment [10], 7.92% (active); in experiment [11], 12.3%; in [12] it was 9.97% (active). In addition, the growth was -10.3% (active) in [13]; 23.2% in experiment [14]; 17.7% in experiment [15]; 28.3% in experiment [16]; -22.4% (active) in experiment [17]; 32.5% in [18]. The growth was 8.72% (active) in [19] and 52.7% in experiment [20].
As for `CCOC(=O)c1ccc(NC(=O)c2nc(-c3cc(OC)c(OC)c(OC)c3)n(-c3ccc(Cl)cc3)n2)cc1`, the growth is 102% in experiment [1]; 85.7% in experiment [2]; 91.4% in experiment [3]; 69.4% in experiment [4]; 86.3% in experiment [5]; 84% in experiment [6]. For the same compound, the growth in experiment [7] was 96.9%; in experiment [8] it was 97%; in [9], 96.5%; in experiment [10] it was 97.6%; in experiment [11], 93.2%; in experiment [12], 89.9%. The growth in experiment [13] was 81%; in experiment [14] it was 88.8%; in [15], 93.8%; in experiment [16], 77.5%; in experiment [17] it was 63.6%; in experiment [18] it was 77.7%. Further, the growth is 91.8% in experiment [19] and 95% in [20].
